IDE cell inh – inhibits human insulin-degrading enzyme in HEK cells. FAbetaB cleavage, fluorescence polarization. inhibition, % at 5.59 µM. 320,000 tested, 0.41% active;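 active means percent inhibition above the average of all tested compounds plus 3 SD, set per screening campaign, cut at about 16% in these data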;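 further: IDE supplied by intact live HEK cells; FP after avidin binding of uncleaved biotin substrate so inhibition keeps polarization high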
TLR9-MyD88 inh – inhibitors of human TLR9-MyD88 binding; CHO BLA complementation TLR9-MyD88, CCF4 FRET ratio; inhibition, % at 4.98 µM; 340,000 tested, 0.21% active; Q9NR96+Q99836;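 active means inhibition above the mean over all tested compounds plus 3 SD, cut at about 21% in these data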
TLR4-MyD88 BLA – inhibitors of human TLR4-MyD88 binding | HeLa CL3-4 TLR4/MyD88 BLA complementation, FRET ratio | inhibition, % at 8.4 µM | O00206+Q99836 | 200,000 tested, 0.18% active; in the data active means inhibition above about 25%
NOD2 RIPK2 PPI – inhibitors of human NOD2-RIPK2 interaction; inhibition, % at 4.98 µM; 360,000 tested, 0.38% active; CHO BLA complementation NOD2-RIPK2, CCF4 ratio; O43353; in the data active means inhibition above about 21%
IDE act – activators of human insulin-degrading enzyme in cells | P14735 | AID 493087 | activation, % at 5.96 µM | HEK cells, FAbeta-B cleavage, fluorescence polarization; 0% vehicle, 100% cell-free pure enzyme wells | 340,000 tested, 0.073% active;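 active means activation above the mean of all tested compounds plus 3 SD, set per screening campaign, cut at about 17% in these data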
IDE inh confirm – cellular human IDE inhibition, confirmation; inhibition, % at 5.59 µM; HEK cells, FAbetaB cleavage, fluorescence polarization; AID 435028; shares compounds with IDE cell inh; 1,200 tested, 51% active;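 active means mean inhibition across triplicate wells above the cutoff set by the earlier primary insulin-degrading enzyme screen, cut at about 16% in these data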
HEK cytotox – HEK cell cytotoxicity, counter-screen for IDE inhibitors. shares compounds with IDE cell inh. HEK293 cytotoxicity, ATP luminescence. inhibition, % at 5.59 µM. 1,200 tested, 28% active. AID 449730; in the data active means inhibition above about 22%
IDE FP artifact – counter-screen for IDE inhibitors: fluorescent artifacts; shares compounds with IDE cell inh; FP counterscreen for fluorescent artifacts, IDE probe project; IC50, µM; 30 tested, under 10 active; call rule not given here
Large screens that a line does not name were inactive (follow-up assays come after a bar, where shown). A selection: hits, their analogues and other compounds. The true share with any hit is near 0.87%.

COc1cccc(C2=CC(c3cc(OC)ccc3OC)n3nnnc3N2)c1 (configuration not stated)	none
COc1cc(OC)c(OC)cc1/C=C1\Oc2cc(OS(C)(=O)=O)ccc2C1=O	IDE cell inh 20 (no result: TLR4-MyD88 BLA) | IDE inh confirm 18 | HEK cytotox inactive
Cc1c(NC(=O)/C(C#N)=C/c2ccc(-c3ccc(Cl)cc3)o2)c(=O)n(-c2ccccc2)n1C	IDE cell inh 63.7 | IDE inh confirm 40.2 | HEK cytotox inactive
CC1=CC(C)(C)Nc2ccc(C)cc21	none
CC1CCN(c2ccc3c(c2)S(=O)(=O)c2cccc(C(=O)NC[C@@H]4CCCO4)c2C3=O)CC1	IDE cell inh 22 (no result: TLR4-MyD88 BLA) | IDE inh confirm 21 | HEK cytotox 26
CCOc1ccc(NS(=O)(=O)c2ccc(C(=O)N3CC(C)OC(C)C3)cc2)cc1 (configuration not stated)	none (no result: TLR4-MyD88 BLA)
CCOc1ccc(/C=C2/SC(=O)NC2=S)cc1	IDE cell inh 33 | IDE inh confirm inactive | HEK cytotox inactive
CNc1cnc(-c2ccc(F)c(F)c2F)cn1	none (no result: IDE cell inh, TLR9-MyD88 inh, TLR4-MyD88 BLA, IDE act)
CCOc1cc(Br)cc(/C=C2\SC(=Nc3ccccc3)NC2=O)c1O	IDE cell inh 22 (no result: TLR4-MyD88 BLA) | IDE inh confirm 27 | HEK cytotox inactive
O=C(CC[C@H]1O[C@@H](n2ccc(=O)[nH]c2=O)[C@H](O)[C@@H]1O)NCCN1CCOCC1	none (no result: IDE cell inh, TLR9-MyD88 inh, TLR4-MyD88 BLA, IDE act)
COc1ccc(-c2nnc(Nc3nc4c(OC)cccc4s3)o2)cc1	IDE cell inh 24.4 | IDE inh confirm 18.8 | HEK cytotox inactive
Cc1cc(C(=O)N2CCN(c3ccc(C(F)(F)F)cn3)CC2)c(C)o1	IDE cell inh 16.9 (no result: TLR4-MyD88 BLA) | IDE inh confirm inactive | HEK cytotox inactive
CN(C)S(=O)(=O)c1ccc2c(c1)/C(=C/c1cc3c([nH]1)CCCC3)C(=O)N2	IDE cell inh 45 (no result: TLR4-MyD88 BLA) | IDE inh confirm 105 | HEK cytotox inactive
COc1ccc2c(c1)CC/C(=C/c1ccco1)C2=O	IDE cell inh 19.2 | IDE inh confirm inactive | HEK cytotox inactive
c1ccc(CN2CCC3CC2c2ccc(N4CCOCC4)cc23)cc1 (configuration not stated)	none (no result: IDE cell inh, TLR4-MyD88 BLA, IDE act)
Cc1ccc(SC2=C(C(=O)O)CCCC2)cc1	none (no result: TLR4-MyD88 BLA)
Cc1c(C(=O)C(=O)NCc2ccco2)c2ccccc2n1C	none
Cc1sc2ccc3sccc3c2[n+]1C	IDE cell inh 20.5 | IDE inh confirm inactive | HEK cytotox inactive
O=C(NCCC1=CCCCC1)Nc1ccc2nsnc2c1	IDE cell inh 31.1 | IDE inh confirm 17.0 | HEK cytotox inactive
COc1ccccc1N/C(N)=N/c1nc(C(F)(F)F)cc(=O)[nH]1	IDE cell inh 18.4 | IDE inh confirm inactive | HEK cytotox inactive
O=C1c2ccccc2-c2onc3ccc(NCc4ccco4)c1c23	IDE cell inh 20.2 | IDE inh confirm 91.3 | HEK cytotox 27.4
CCCN1C(=O)/C(=C/c2c(NCCCOC(C)C)nc3c(C)cccn3c2=O)SC1=S	none
O=C1NC(=S)CN1c1ccccc1	IDE cell inh 24 (no result: TLR4-MyD88 BLA) | IDE inh confirm inactive | HEK cytotox inactive
Cc1cccc(N2CCN(C(=O)CCn3c(=O)[nH]c4ccsc4c3=O)CC2C)c1 (configuration not stated)	IDE cell inh 23.8 (no result: TLR4-MyD88 BLA) | IDE inh confirm inactive | HEK cytotox inactive
Nc1ccn([C@@H]2O[C@H](CNCc3ccc(C#CCCO)cc3)[C@@H](O)[C@H]2O)c(=O)n1	none (no result: IDE cell inh, TLR4-MyD88 BLA, IDE act)
Cc1cccc(C)c1NC(=O)CCCCCC1NC(=O)NC1C (configuration not stated)	IDE cell inh 22.3 | IDE inh confirm inactive | HEK cytotox inactive
COc1ccc(N/C=C(\C#N)S(=O)(=O)c2ccc(OC)cc2)cc1	none (no result: TLR4-MyD88 BLA)
CC(=O)Nc1ccc(S(=O)(=O)NC2(C(F)(F)F)NC(=O)N(Cc3ccccc3)C2=O)cc1 (configuration not stated)	none (no result: TLR4-MyD88 BLA)
CC(Oc1ccc2c3c(c(=O)oc2c1)CCC3)C(=O)NCc1cccnc1 (configuration not stated)	none (no result: TLR4-MyD88 BLA)
CC(OC(=O)/C(C#N)=C/c1ccc(N(C)C)cc1)C(=O)N(C)Cc1ccccc1 (configuration not stated)	IDE cell inh 29.6 (no result: TLR4-MyD88 BLA) | IDE inh confirm 36.6 | HEK cytotox inactive
CN1C2CCC1/C(=C/c1cccn1C)C(=O)/C2=C\c1cccn1C	IDE cell inh 43.9 | IDE inh confirm 71.6 | HEK cytotox inactive
COc1ccccc1NC(=O)CSc1nnc(Cc2cc(=O)[nH]c(=O)[nH]2)n1-c1ccccc1	IDE cell inh 19 | IDE inh confirm inactive | HEK cytotox inactive
Cc1c(NC(=O)c2cc3c(s2)-c2ccccc2OC3)cccc1[N+](=O)[O-]	IDE cell inh 26.7 | IDE inh confirm inactive | HEK cytotox 39.2
CCCCCCc1cc2cc(/C(N)=N/NC(=O)c3ccncc3)c(=O)oc2cc1O	IDE cell inh 28.6 (no result: TLR4-MyD88 BLA) | IDE inh confirm 97.0 | HEK cytotox inactive
COc1cccc(C2=CC(c3ccc(N(C)C)cc3)n3nnnc3N2)c1 (configuration not stated)	IDE cell inh 44.4 | IDE inh confirm 37.2 | HEK cytotox 38.6
CC1CCN(c2ccc3c(c2)S(=O)(=O)c2cccc(C(=O)NC4CC4)c2C3=O)CC1	IDE cell inh 18 (no result: TLR4-MyD88 BLA) | IDE inh confirm 19 | HEK cytotox inactive
COC(=O)[C@]12CCCCC=C1N(Cc1cccc3ccccc13)C(=O)[C@H](CC(=O)N1CCN(C(=O)c3ccco3)CC1)C2	none (no result: IDE cell inh, TLR9-MyD88 inh, TLR4-MyD88 BLA, IDE act)
Cc1ccc(/C=C/C(=O)NC(=S)Nc2ccc(S(=O)(=O)Nc3cc(C)on3)cc2)cc1	IDE cell inh 24.5 (no result: TLR4-MyD88 BLA) | IDE inh confirm 20.9 | HEK cytotox inactive
COc1ccccc1CNC(=O)CCNC(=O)C1CCN(S(=O)(=O)c2ccccc2)CC1	none (no result: TLR4-MyD88 BLA)
COC(=O)c1ccc(C2C(C#N)=C(N)Oc3cc(N)ccc32)cc1 (configuration not stated)	none (no result: TLR4-MyD88 BLA)
CN(C)c1ccc(/C=C2/C[N+](C)(C)C/C(=C/c3ccc(N(C)C)cc3)C2=O)cc1	none (no result: IDE cell inh, TLR4-MyD88 BLA)
CCCN1C(=O)/C(=C/c2c(N3CCNC(=O)C3CC(=O)OCC)nc3c(C)cccn3c2=O)SC1=S (configuration not stated)	IDE cell inh 65 (no result: TLR4-MyD88 BLA) | IDE inh confirm 29 | HEK cytotox 32
O=C(NCc1ccco1)C1C(=O)Nc2ccccc2C(=O)N1C1CCCCC1 (configuration not stated)	none (no result: IDE cell inh, TLR9-MyD88 inh, TLR4-MyD88 BLA, IDE act)
CCn1c(SCC(=O)Nc2nc(-c3ccc(C)cc3)cs2)nnc1-c1ccccc1	IDE cell inh 16.2 | IDE inh confirm inactive | HEK cytotox inactive
COc1ccc(-n2c(Cc3cc(=O)[nH]c(=O)[nH]3)nnc2SCC(=O)Nc2cc(C(F)(F)F)ccc2Cl)cc1	none
Cn1c(=O)c(C(=O)CN2CCc3ccccc32)c(N)n(Cc2ccccc2)c1=O	none
S=c1[nH]nc(Nc2cccc(Cl)c2)s1	IDE cell inh 17.0 | IDE inh confirm inactive | HEK cytotox inactive
CN(Cc1cn(Cc2cccc(Cl)c2)nn1)C1CN(Cc2cn(Cc3cccc(Cl)c3)nn2)S(=O)(=O)C1 (configuration not stated)	none (no result: IDE cell inh, TLR9-MyD88 inh, TLR4-MyD88 BLA, IDE act)
